Data taken from PubChem BioAssay (EPA / NIEHS).
Values joined by “and” are separate entries in the source; they are usually repeats but may differ in a detail not shown here. Identical values can stand only once. Records with an inconclusive call do not appear. Some structures have more than one record in an assay (separate samples or runs), and their calls can disagree. Active and inactive are the calls of the source. Rule for the calls, unless noted: active = hit-call score of the fitted dose curve at least 0.9, where 1 is the maximum; inactive = score below 0.9.

Experiments:
[1] = ATG_TGFb_CIS: Attagene CIS-FACTORIAL HepG2 Assay for human Transforming Growth Factor (TGF) (AID 2282967); details: HepG2 Attagene CIS TGFb reporter, mRNA transcription; actives raise or lower the signal
Summary of the method: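 Transcript-level reporter readout: HepG2 transfectants, 24 h exposure, RNA to cDNA, reporter-specific PCR, fluorescent primer extension, capillary sizing against ROX standards. Gain- or loss-of-signal relative to DMSO.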

[2] = target: X-box-binding protein 1 (Homo sapiens) (UniProt P17861); assay: ATG_Xbp1_CIS: Attagene CIS-FACTORIAL HepG2 Assay for human X-box Binding Protein 1 (XBP1) (AID 2282972); details: HepG2 XBP1 cis-element reporter, Attagene multiplex; actives raise or lower the signal
Summary of the method: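 HepG2, transient MRTU transfection (cis-promoter driven), 24 h compound exposure. Total RNA → oligo(dT) RT → PCR → 6-FAM labeling → HpaI cut → CE. Bidirectional fit vs DMSO.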

[3] = ATG_M_19_TRANS: Attagene TRANS-FACTORIAL HepG2 Assay for M19 Transcription Factor (Internal Marker) (AID 2282974; active = hit-call score of the fitted dose curve at least 0.9, where 1 is the maximum); details: HepG2 Attagene TRANS-FACTORIAL M19 internal marker reporter
Summary of the method: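 HepG2 transiently transfected with GAL4-UAS multiplex reporter constructs, exposed 24 h; reporter RNA quantified by RT-PCR, 6-FAM labeling, HpaI digestion and capillary electrophoresis; internal background marker fitted upward versus DMSO.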

[4] = ATG_GAL4_TRANS: Attagene TRANS-FACTORIAL HepG2 Assay for GAL4 (Internal Marker) (AID 2282976; active = hit-call score of the fitted dose curve at least 0.9, where 1 is the maximum); details: HepG2 Attagene TRANS GAL4 internal marker reporter
Summary of the method: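 Liver HepG2 line bearing multiplexed GAL4-UAS reporter constructs; 24 h chemical treatment. Transcripts were quantified as fluorescent fragments on capillary electrophoresis after RT-PCR and HpaI cut, with activity fitted upward from DMSO.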

[5] = target: Glucocorticoid receptor (Homo sapiens) (UniProt P04150); assay: ATG_GR_TRANS: Attagene TRANS-FACTORIAL HepG2 Assay for human Glucocorticoid Receptor (GR) (AID 2282978; active = hit-call score of the fitted dose curve at least 0.9, where 1 is the maximum;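 note: activators score as hits since higher reporter transcript over DMSO is fitted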); details: HepG2 Attagene TRANS GR reporter, mRNA transcription
Summary of the method: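 HepG2 cells transiently transfected with GAL4-UAS reporter units and exogenous GR-Gal4 chimera, dosed 24 h. Reporter mRNA by RT-PCR, FAM labeling, HpaI digest and capillary electrophoresis; gain-of-signal fit versus DMSO.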

[6] = target: Bile acid receptor (Homo sapiens) (UniProt Q96RI1); assay: ATG_FXR_TRANS: Attagene TRANS-FACTORIAL HepG2 Assay for Farnesoid X Receptor (FXR) (AID 2282979; active = hit-call score of the fitted dose curve at least 0.9, where 1 is the maximum;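 note: hits raise reporter mRNA above DMSO so AC50 marks FXR activation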); details: HepG2 Attagene TRANS FXR-GAL4 reporter transcription
Summary of the method: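 After 24 h chemical treatment of transfected HepG2 cells, GAL4-UAS reporter transcripts driven by an exogenous FXR-GAL4 fusion were measured by RT-PCR and capillary electrophoresis. Increases over DMSO were fitted.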

[7] = ATG_M_06_TRANS: Attagene TRANS-FACTORIAL HepG2 Assay for M06 Transcription Factor (Internal Marker) (AID 2282983; active = hit-call score of the fitted dose curve at least 0.9, where 1 is the maximum;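 note: reporter transcript level by RT-PCR then capillary electrophoresis fluorescence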); details: HepG2 Attagene TRANS M06 internal marker reporter
Summary of the method: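 Internal-marker background readout from a multiplexed TRANS reporter system in HepG2; 24 h dosing; mRNA induction quantified by RT-PCR plus capillary electrophoresis fluorescence; DMSO as negative control and baseline.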

[8] = ATG_M_32_TRANS: Attagene TRANS-FACTORIAL HepG2 Assay for M32 Transcription Factor (Internal Marker) (AID 2282984; active = hit-call score of the fitted dose curve at least 0.9, where 1 is the maximum;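 note: transcript level of a background control reporter unit measured by RT-PCR and capillary electrophoresis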); details: HepG2 Attagene TRANS M32 internal marker reporter
Summary of the method: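 HepG2 cells transiently transfected with GAL4-UAS reporter units, dosed for 24 hours. Reporter mRNA quantified by RT-PCR, 6-FAM labelling, HpaI digestion and capillary electrophoresis; internal-marker signal fitted upward relative to DMSO.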

[9] = target: Nuclear receptor subfamily 4 group A member 2 (Homo sapiens) (UniProt P43354); assay: ATG_NURR1_TRANS: Attagene TRANS-FACTORIAL HepG2 Assay for human Nuclear Receptor Related Protein 1 (NURR1) (AID 2282985; active = hit-call score of the fitted dose curve at least 0.9, where 1 is the maximum); details: HepG2 Attagene TRANS reporter, mRNA readout
Summary of the method: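 HepG2 cells transiently transfected with NURR1-Gal4 chimera and GAL4-UAS reporter units; after 24 hr compound exposure, reporter mRNA quantified by RT-PCR and capillary electrophoresis; gain of signal fitted against DMSO.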

[10] = target: Transcriptional activator Myb (Homo sapiens) (UniProt P10242); assay: ATG_Myb_CIS: Attagene CIS-FACTORIAL HepG2 Assay for human Myeloblastosis (Myb) Proto-Oncogene Transcription Factor (AID 2282986); details: HepG2 Attagene CIS-FACTORIAL Myb reporter transcription; actives raise or lower the signal
Summary of the method: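 Transiently transfected HepG2 cells carrying a multiplexed cis-promoter reporter set report endogenous Myb activity after 24 h compound exposure. Reporter mRNA is read by RT-PCR with capillary electrophoresis of fluorescent products, fitted bidirectionally against DMSO.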

[11] = ATG_NFI_CIS: Attagene CIS-FACTORIAL HepG2 Assay for human Nuclear Factor I (NFI) (AID 2282989); details: HepG2 cis-regulatory reporter, NFI response element transcription; actives raise or lower the signal
Summary of the method: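 After transient transfection of HepG2 with cis-promoter reporter constructs and 24 h dosing, RNA is reverse-transcribed, amplified, 6-FAM end-labelled and HpaI-digested before capillary analysis. Bidirectional curve fitting against DMSO.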

[12] = target: Hepatocyte nuclear factor 4-alpha (Homo sapiens) (UniProt P41235); assay: ATG_HNF4a_TRANS: Attagene TRANS-FACTORIAL HepG2 Assay for human Hepatocyte Nuclear Factor 4 alpha (HNF4a) (AID 2282982; active = hit-call score of the fitted dose curve at least 0.9, where 1 is the maximum); details: HepG2 HNF4a transactivation reporter, mRNA readout
Summary of the method: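 HepG2 cells transiently transfected with HNF4a-Gal4 chimera and GAL4-UAS reporter units, dosed for 24 h. Reporter mRNA measured by RT-PCR, fluorescent primer extension and capillary electrophoresis; gain-of-signal fitted relative to DMSO.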

[13] = target: Nuclear respiratory factor 1 (Homo sapiens) (UniProt Q16656); assay: ATG_NRF1_CIS: Attagene CIS-FACTORIAL HepG2 Assay for human Nuclear Respiratory Factor 1 (NRF1) Orphan Gene (AID 2282987); details: HepG2 NRF1 cis-element reporter, Attagene multiplex; actives raise or lower the signal
Summary of the method: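 HepG2 cells transiently transfected with multiple cis-regulated reporter units, exposed 24 h. Reporter mRNAs measured by RT-PCR, fluorescent labelling, HpaI digestion and capillary electrophoresis; bidirectional fitting against DMSO.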

[14] = target: Steroid hormone receptor ERR1 (Homo sapiens) (UniProt P11474); assay: ATG_ERRa_TRANS: Attagene TRANS-FACTORIAL HepG2 Assay for human Estrogen-Related Receptor alpha (ERRa) (AID 2282971; active = hit-call score of the fitted dose curve at least 0.9, where 1 is the maximum); details: HepG2 Attagene TRANS reporter, ERRa transactivation
Summary of the method: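 Signal gain relative to DMSO for an ERRa-Gal4 chimeric receptor, read as reporter mRNA by RT-PCR/capillary electrophoresis. Human HepG2 liver cells, transient multiplex reporter transfection, 24 h chemical exposure.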

[15] = target: Estrogen-related receptor gamma (Homo sapiens) (UniProt P62508); assay: ATG_ERRg_TRANS: Attagene TRANS-FACTORIAL HepG2 Assay for human Estrogen-Related Receptor gamma (ERRg) (AID 2282977; active = hit-call score of the fitted dose curve at least 0.9, where 1 is the maximum;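 note: hits increase reporter signal over DMSO so potencies reflect activators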); details: HepG2 Attagene TRANS reporter, ERRg transactivation
Summary of the method: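 Transfect HepG2 with multiple GAL4-UAS reporter transcription units; dose chemicals 24 h; isolate RNA, reverse-transcribe with oligo(dT), PCR-amplify, label with 6-FAM, digest with HpaI; size fragments by capillary electrophoresis. DMSO serves as negative control.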

[16] = target: Oxysterols receptor LXR-beta (Homo sapiens) (UniProt P55055); assay: ATG_LXRb_TRANS: Attagene TRANS-FACTORIAL HepG2 Assay for human Liver X Receptor beta (LXRb) (AID 2282981; active = hit-call score of the fitted dose curve at least 0.9, where 1 is the maximum); details: HepG2 Attagene TRANS GAL4-LXRb reporter, mRNA
Summary of the method: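 HepG2 cells transiently transfected with GAL4-UAS reporter units for chimeric NR-Gal4 proteins, dosed for 24 h. Reporter transcripts measured by RT-PCR and capillary electrophoresis; gain-of-signal fitting relative to DMSO.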

[17] = target: Oxysterols receptor LXR-alpha (Homo sapiens) (UniProt Q13133); assay: ATG_LXRa_TRANS: Attagene TRANS-FACTORIAL HepG2 Assay for human Liver X Receptor alpha (LXRa) (AID 2282980; active = hit-call score of the fitted dose curve at least 0.9, where 1 is the maximum); details: HepG2 Attagene TRANS reporter, LXRa transactivation
Summary of the method: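 In this multiplexed TRANS system, compounds act on HepG2 cells carrying GAL4-UAS reporter units and a receptor-GAL4 fusion for 24 h. Induced reporter RNA is amplified, fluorescently labelled and sized by capillary electrophoresis, with DMSO as baseline.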

[18] = target: Estrogen receptor (Homo sapiens) (UniProt P03372); assay: ATG_ERa_TRANS: Attagene TRANS-FACTORIAL HepG2 Assay for human Estrogen Receptor alpha (ERa) (AID 2282970; active = hit-call score of the fitted dose curve at least 0.9, where 1 is the maximum); details: HepG2 Attagene TRANS ERa GAL4 reporter, mRNA
Summary of the method: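 Multiplexed cell-based reporter format in HepG2: chimeric ERa-Gal4 protein drives GAL4-UAS reporter transcription. Fluorescent reporter mRNA quantified by capillary electrophoresis 24 hours after dosing; endpoint fitted as signal gain against DMSO.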

Measured: AC50

Chain of Hepatocyte nuclear factor 4-alpha (Homo sapiens) (P41235 whole entry, looked up, the tested form may be a part): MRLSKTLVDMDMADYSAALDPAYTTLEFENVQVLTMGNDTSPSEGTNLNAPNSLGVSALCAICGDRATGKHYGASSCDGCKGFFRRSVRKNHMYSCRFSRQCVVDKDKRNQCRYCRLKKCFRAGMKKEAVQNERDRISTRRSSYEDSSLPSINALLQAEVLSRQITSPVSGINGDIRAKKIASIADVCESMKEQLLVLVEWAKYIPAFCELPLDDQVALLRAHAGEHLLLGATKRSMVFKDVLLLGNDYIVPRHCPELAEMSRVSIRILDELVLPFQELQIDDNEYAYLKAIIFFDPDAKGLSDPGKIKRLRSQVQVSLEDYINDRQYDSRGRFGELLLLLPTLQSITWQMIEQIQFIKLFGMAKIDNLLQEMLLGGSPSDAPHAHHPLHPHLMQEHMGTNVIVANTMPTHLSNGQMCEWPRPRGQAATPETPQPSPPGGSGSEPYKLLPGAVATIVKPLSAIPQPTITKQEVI
Chain of X-box-binding protein 1 (Homo sapiens) (P17861 whole entry, looked up): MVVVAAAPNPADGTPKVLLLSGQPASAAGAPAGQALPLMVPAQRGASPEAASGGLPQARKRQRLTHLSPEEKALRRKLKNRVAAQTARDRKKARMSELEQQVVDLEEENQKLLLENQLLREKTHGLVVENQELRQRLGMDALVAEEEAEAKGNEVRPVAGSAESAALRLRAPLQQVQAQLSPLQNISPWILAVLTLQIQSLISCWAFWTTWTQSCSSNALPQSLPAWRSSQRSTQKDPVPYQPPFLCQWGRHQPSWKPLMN
Chain of Bile acid receptor (Homo sapiens) (Q96RI1 whole entry, looked up, the tested form may be a part): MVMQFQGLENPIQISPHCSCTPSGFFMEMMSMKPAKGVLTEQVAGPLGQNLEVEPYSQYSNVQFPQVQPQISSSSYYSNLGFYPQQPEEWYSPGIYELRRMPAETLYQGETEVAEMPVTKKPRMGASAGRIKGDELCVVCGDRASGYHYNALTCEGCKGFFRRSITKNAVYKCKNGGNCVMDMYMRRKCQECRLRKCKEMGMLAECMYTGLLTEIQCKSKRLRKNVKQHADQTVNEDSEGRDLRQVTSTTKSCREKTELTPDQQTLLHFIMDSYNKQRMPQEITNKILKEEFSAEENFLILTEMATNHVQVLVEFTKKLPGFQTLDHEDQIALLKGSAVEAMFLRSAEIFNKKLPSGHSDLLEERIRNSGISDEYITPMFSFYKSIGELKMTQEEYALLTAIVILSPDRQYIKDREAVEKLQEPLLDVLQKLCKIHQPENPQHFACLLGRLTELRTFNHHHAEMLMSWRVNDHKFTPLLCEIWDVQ
Chain of Oxysterols receptor LXR-alpha (Homo sapiens) (Q13133 whole entry, looked up, the tested form may be a part): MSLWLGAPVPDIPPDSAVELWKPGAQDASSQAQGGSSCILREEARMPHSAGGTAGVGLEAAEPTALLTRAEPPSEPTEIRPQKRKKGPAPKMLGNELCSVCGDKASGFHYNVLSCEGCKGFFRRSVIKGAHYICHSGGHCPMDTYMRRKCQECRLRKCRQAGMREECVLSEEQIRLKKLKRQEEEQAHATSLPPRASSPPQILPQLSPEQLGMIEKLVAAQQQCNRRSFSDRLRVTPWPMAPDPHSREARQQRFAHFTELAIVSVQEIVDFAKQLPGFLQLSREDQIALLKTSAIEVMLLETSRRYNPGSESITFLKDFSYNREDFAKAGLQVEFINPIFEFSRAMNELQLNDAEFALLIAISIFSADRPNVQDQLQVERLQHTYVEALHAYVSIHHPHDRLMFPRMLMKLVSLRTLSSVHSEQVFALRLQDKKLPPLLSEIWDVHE
Chain of Nuclear receptor subfamily 4 group A member 2 (Homo sapiens) (P43354 whole entry, looked up, the tested form may be a part): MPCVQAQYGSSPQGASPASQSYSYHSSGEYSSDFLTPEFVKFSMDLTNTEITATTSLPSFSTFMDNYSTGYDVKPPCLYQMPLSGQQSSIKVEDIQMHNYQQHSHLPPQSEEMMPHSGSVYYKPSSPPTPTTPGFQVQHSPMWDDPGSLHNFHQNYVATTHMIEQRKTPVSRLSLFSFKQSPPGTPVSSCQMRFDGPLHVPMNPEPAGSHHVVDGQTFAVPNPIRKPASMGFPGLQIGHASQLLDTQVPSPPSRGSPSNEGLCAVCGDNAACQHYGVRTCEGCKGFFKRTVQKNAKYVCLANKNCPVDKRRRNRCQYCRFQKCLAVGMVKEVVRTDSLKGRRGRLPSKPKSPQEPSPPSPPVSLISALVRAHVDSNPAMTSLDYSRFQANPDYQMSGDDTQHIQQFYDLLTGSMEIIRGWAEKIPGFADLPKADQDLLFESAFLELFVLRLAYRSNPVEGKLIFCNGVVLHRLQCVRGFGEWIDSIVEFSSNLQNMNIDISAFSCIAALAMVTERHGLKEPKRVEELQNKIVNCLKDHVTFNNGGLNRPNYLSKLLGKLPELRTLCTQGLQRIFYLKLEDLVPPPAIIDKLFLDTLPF
Chain of Oxysterols receptor LXR-beta (Homo sapiens) (P55055 whole entry, looked up, the tested form may be a part): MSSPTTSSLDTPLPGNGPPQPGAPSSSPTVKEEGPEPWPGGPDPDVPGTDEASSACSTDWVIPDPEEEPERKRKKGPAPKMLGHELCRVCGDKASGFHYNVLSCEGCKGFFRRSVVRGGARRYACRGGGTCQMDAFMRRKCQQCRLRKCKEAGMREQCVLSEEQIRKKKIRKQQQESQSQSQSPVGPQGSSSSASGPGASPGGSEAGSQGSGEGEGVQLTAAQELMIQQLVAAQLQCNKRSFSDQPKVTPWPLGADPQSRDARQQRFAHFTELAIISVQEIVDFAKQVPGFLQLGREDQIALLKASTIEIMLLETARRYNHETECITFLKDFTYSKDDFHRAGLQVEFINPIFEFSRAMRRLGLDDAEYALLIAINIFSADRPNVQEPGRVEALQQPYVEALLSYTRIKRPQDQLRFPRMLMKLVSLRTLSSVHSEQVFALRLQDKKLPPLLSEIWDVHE
Chain of Transcriptional activator Myb (Homo sapiens) (P10242 whole entry, looked up): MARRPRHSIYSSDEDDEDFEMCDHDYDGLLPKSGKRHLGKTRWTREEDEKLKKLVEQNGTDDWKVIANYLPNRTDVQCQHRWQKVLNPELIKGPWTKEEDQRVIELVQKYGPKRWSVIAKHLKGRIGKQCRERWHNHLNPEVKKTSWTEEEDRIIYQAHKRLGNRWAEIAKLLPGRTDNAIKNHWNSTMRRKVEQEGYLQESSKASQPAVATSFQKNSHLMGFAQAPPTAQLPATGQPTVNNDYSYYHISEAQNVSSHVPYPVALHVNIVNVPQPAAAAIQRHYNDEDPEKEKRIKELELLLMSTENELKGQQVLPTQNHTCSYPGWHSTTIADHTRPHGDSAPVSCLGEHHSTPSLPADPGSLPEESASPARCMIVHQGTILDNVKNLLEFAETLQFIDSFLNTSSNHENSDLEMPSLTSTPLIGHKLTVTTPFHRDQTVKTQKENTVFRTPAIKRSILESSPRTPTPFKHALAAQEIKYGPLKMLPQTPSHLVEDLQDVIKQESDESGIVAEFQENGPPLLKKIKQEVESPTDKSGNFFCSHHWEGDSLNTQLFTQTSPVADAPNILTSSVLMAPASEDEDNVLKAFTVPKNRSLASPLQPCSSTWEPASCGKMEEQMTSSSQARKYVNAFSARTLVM
Chain of Glucocorticoid receptor (Homo sapiens) (P04150 whole entry, looked up, the tested form may be a part): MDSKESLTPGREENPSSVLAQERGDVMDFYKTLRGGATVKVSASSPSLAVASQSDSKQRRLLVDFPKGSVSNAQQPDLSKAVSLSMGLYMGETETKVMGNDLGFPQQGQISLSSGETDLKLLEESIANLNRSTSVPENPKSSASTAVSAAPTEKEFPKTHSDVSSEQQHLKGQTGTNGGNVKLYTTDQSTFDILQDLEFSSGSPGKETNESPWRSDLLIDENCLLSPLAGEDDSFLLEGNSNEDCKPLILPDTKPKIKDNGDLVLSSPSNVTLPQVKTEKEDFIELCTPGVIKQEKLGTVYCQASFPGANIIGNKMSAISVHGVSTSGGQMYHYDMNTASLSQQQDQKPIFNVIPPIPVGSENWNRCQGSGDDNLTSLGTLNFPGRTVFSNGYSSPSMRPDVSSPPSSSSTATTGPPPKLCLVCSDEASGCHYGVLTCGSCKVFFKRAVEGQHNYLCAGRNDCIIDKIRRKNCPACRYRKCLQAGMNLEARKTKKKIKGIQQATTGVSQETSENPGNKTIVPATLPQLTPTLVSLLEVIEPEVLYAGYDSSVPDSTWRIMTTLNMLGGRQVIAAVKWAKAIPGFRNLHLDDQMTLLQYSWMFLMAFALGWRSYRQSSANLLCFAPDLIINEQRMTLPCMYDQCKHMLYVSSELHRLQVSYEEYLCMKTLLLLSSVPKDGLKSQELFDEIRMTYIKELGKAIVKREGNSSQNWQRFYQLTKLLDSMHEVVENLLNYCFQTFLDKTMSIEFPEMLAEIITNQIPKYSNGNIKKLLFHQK
Chain of Nuclear respiratory factor 1 (Homo sapiens) (Q16656 whole entry, looked up): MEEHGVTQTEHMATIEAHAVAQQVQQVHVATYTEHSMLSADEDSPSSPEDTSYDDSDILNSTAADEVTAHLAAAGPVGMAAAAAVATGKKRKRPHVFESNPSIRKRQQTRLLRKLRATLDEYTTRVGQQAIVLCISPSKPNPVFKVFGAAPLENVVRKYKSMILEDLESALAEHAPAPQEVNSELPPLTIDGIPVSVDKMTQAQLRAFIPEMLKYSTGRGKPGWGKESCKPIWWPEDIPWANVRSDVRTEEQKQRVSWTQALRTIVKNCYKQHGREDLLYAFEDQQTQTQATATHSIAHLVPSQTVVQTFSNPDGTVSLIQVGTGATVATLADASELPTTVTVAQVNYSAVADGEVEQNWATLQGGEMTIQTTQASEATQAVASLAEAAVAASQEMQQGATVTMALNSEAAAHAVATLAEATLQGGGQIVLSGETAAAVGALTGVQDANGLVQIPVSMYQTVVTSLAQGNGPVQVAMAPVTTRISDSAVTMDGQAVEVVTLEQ

O=C(Oc1ccccc1)c1cccc(C(=O)Oc2ccccc2)c1
inactive: [1] | [2] | [3] | [4] | [5] | [6] | [7] | [8] | [9] | [10] | [11]

COC(=O)CCCC(=O)OC
inactive: [1] | [2] | [5] | [6] | [12] | [7] | [9] | [10] | [13] | [11]

Cc1cc(SC2=C(O)C[C@@](CCc3ccc(N)cc3)(C(C)C)OC2=O)c(C(C)(C)C)cc1CO
inactive: [1] | [14] | [2] | [3] | [15] | [16] | [10] | [13] | [11]

CC(=O)O[C@]1(C(C)=O)CC[C@H]2[C@@H]3C=C(Cl)C4=CC(=O)[C@@H]5C[C@@H]5[C@]4(C)[C@H]3CC[C@@]21C
inactive: [1] | [2] | [3] | [4] | [17] | [16] | [12] | [7] | [9] | [10] | [11]
active: [2] 45.5 µM and 51.8 µM and 43 µM | [10] 50.8 µM

CC(N)=O
inactive: [1] | [2] | [4] | [5] | [17] | [16] | [7] | [9] | [10] | [11]

Oc1ccc(O)cc1
inactive: [1] | [12] | [7] | [9] | [10] | [13] | [11]
active: [18] 59.9 µM | [2] 114 µM

NC1CCCCC1
inactive: [1] | [2] | [4] | [17] | [12] | [7] | [10] | [11]

CCc1cc(C2=C(C(=O)O)N(c3ccccc3C(F)(F)F)S(=O)(=O)c3ccccc32)cc2c1OCO2
inactive: [1] | [2] | [4] | [5] | [7] | [10] | [13] | [11]

CC(C)COC(=O)CCCCC(=O)OCC(C)C
inactive: [1] | [2] | [3] | [6] | [16] | [12] | [10] | [13] | [11]

O=Cc1ccccc1C=O
inactive: [1] | [2] | [4] | [17] | [16] | [7] | [9] | [10] | [13] | [11]

CCCCC(CC)COP(=O)(OCC(CC)CCCC)OCC(CC)CCCC (centres undefined)
inactive: [1] | [2] | [4] | [5] | [6] | [7] | [10] | [13] | [11]

Nc1nc(Cl)nc2c1ncn2[C@H]1C[C@H](O)[C@@H](CO)O1
inactive: [1] | [2] | [5] | [6] | [16] | [7] | [10] | [11]
